Assay results: PubChem BioAssay
The source made the active and inactive calls.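 The calls were made as follows, unless noted: active = viability loss from added drug above about 55%, and viability with drug at most 40%, in both replicates (limit read from the data, passing the limit was not always enough); inconclusive = both conditions met in only one replicate; inactive = neither replicate meets both conditions.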

Tests used:
[1] = SK-BR-3 cell growth inhibitors, pilot screen, 24 h, human (AID 572;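 active = viability at or below 10% of carrier control in both of two separate runs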;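 also: compound exposure lasted between 18 and 24 h rather than exactly 24 h; 100% = carrier-treated control wells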); details: SK-BR-3 viability, CellTiter-Glo luminescence, at 10 µM, stronger effect = lower value
[2] = HUVEC growth inhibition – cell-based, human, primary screen (AID 575;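 active = viability at or below 30% in both replicate assays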;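 also: 100% = median of untreated cell wells with 0.1% DMSO on each plate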); details: HUVEC proliferation, CellTiter-Glo luminescence, 72 h; at 10 µM; stronger effect = lower value
[3] = growth inhibitors of H69AR lung tumor, primary screen, human, duplicate replicates (AID 580;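 active = viability at or under a set limit in both replicates, limit being median viability minus 3 SD, cut at about 48% in these data, passing the limit was not always enough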;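 also: 100% = mean luminescence of untreated wells and 0% = no signal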); details: H69AR lung tumor cells viability, ATP luminescence, 72 h; at 10 µM; stronger effect = lower value
[4] = reversal of MRP1-mediated doxorubicin resistance, pilot screen, H69AR cells, doxorubicin co-treatment (AID 601); details: CellTiter-Glo, 72 h, at 10 µM; for differential viability (reversal): stronger effect = higher value
[5] = 384-well plate pilot, post-Golgi transport modulator project, inhibition of yeast transport mutant growth (AID 636; in the data active = inhibition above about 31%); details: absorbance 615 nm, about 18 h, stronger effect = higher value
[6] = growth suppression of yeast trafficking mutant, preliminary HTS, modulators of trafficking downstream of Golgi apparatus project, 1536-format plate, OD 615 nm (AID 637; in the data active = inhibition above about 30%); details: yeast transport mutant growth, absorbance 615 nm, 18 h; stronger effect = higher value
[7] = H69AR cells + 2 uM doxorubicin, measured here: viability with 2 uM doxorubicin, stronger effect = lower value
[8] = H69AR cells, compound alone cytotoxicity

Compound | viability [1] | viability [2] | viability [3] | differential viability (reversal) ([4]; H69AR cells + 2 uM doxorubicin) | viability [4, 7] [%] | viability [4, 8] [%] | inhibition [5] | inhibition [6]
CN(C)c1ccc(NC(=O)c2ccncc2)c2ccccc12 | 113% (inactive) | 108% (inactive) | 101% (inactive) | 5.85% (inactive) | 95.2 | 101 | -7.43% (inactive) | -0.73% (inactive)
CCOC(=O)c1cnc(-n2nc(C)cc2C)nc1N1CC(C)OC(C)C1 (centres undefined) | 127% (inactive) | 105% (inactive) | 86.1% (inactive) | 9.65% (inactive) | 76.4 | 86.1 | -3.47% (inactive) | 0.73% (inactive)
CCOC(=O)Cn1nnnc1CN(Cc1ccc(OC)cc1)Cc1cc2cc(C)ccc2[nH]c1=O | 101% (inactive) | 101% (inactive) | 94.3% (inactive) | -0.605% (inactive) | 94.9 | 94.3 | -1.33% (inactive) | 4.55% (inactive)
COc1ccccc1-c1noc(-c2ccco2)n1 | 102% (inactive) | 91% (inactive) | 90.7% (inactive) | -2.78% (inactive) | 93.5 | 90.7 | 0% (inactive) | -3.55% (inactive)
CC(C(=O)O)c1ccc(-c2ccccc2)c(F)c1 (centres undefined) | 94% (inactive) | 81.7% (inactive) | 90.2% (inactive) | -1.62% (inactive) | 91.8 | 90.2 | -1.82% (inactive) | -1.5% (inactive)
Cc1cc(C(F)(F)F)nc(NCc2cccnc2)n1 | 97% (inactive) | 96.4% (inactive) | 92.5% (inactive) | 9.55% (inactive) | 82.9 | 92.5 | -1.04% (inactive) | -1.97% (inactive)
COc1ccc(-c2nc3cc(NC(=O)Cc4ccc(OC)c(OC)c4)ccc3o2)cc1 | 90.5% (inactive) | 54.8% (inactive) | 94.4% (inactive) | 3.68% (inactive) | 90.7 | 94.4 | 0.67% (inactive) | 2.58% (inactive)
O=C(O)c1cccc(NC(=O)C23CC4CC(C2)CC(n2cnc(Cl)n2)(C4)C3)c1 | 122% (inactive) | 105% (inactive) | 96.9% (inactive) | 5.78% (inactive) | 91.1 | 96.9 | -1.95% (inactive) | 0.98% (inactive)
Cc1ccc2[nH]c3c(=O)n(CCCN4CCN(C)CC4)cnc3c2c1 | 115% (inactive) | 99.9% (inactive) | 95.5% (inactive) | 2.28% (inactive) | 93.2 | 95.5 | -4.67% (inactive) | 0% (inactive)
CC(=O)Nc1ccc(N=Cc2nc(-c3ccc(C)cc3)oc2O)cc1 | 102% (inactive) | 96.2% (inactive) | 94.5% (inactive) | 1.61% (inactive) | 92.9 | 94.5 | 0% (inactive) | -1.8% (inactive)
Cc1ccc(NC(=O)COC(=O)c2ccn(C)n2)cc1 | 76% (inactive) | 90.8% (inactive) | 87.2% (inactive) | 7.78% (inactive) | 79.4 | 87.2 | -2.74% (inactive) | -1.09% (inactive)
Cc1ccc2c(c1)C(O)(CC(=O)c1ccc3c(c1)OCO3)C(=O)N2 (centres undefined) | 78% (inactive) | 92.3% (inactive) | 94.3% (inactive) | 8.13% (inactive) | 86.2 | 94.3 | -4.11% (inactive) | -7.58% (inactive)
COCCCN1C(=O)C(=O)/C(=C(/O)c2ccc(OC)cc2)C1c1ccc(O)c(OC)c1 (centres undefined) | 104% (inactive) | 109% (inactive) | 103% (inactive) | 6.55% (inactive) | 96.9 | 103 | -2.53% (inactive) | -1.45% (inactive)
O=C(NCCN1CCOCC1)NC1(C(F)(F)F)Oc2ccc(Cl)cc2O1 (centres undefined) | 107% (inactive) | 57.1% (inactive) | 22.6% (active) | -16.8% (inactive) | 39.5 | 22.6 | -7.53% (inactive) | 0% (inactive)
CC(=O)c1c(O)cc(C)n(Nc2nc(C)cc(C)n2)c1=O | 91% (inactive) | 84.6% (inactive) | 71.9% (inactive) | -28.5% (inactive) | 100 | 71.9 | -4.05% (inactive) | -0.73% (inactive)
Cc1ccc(OCCN2CCN(C(=O)CCC(=O)Nc3nnc(C)s3)CC2)cc1 | 88% (inactive) | 118% (inactive) | 88.6% (inactive) | -3.2% (inactive) | 91.8 | 88.6 | -7.03% (inactive) | 2.91% (inactive)
O=C(Nc1ccccc1C(=O)N1CCOCC1)c1cccc(S(=O)(=O)N2CCCC2)c1 | 112% (inactive) | 92.3% (inactive) | 88.2% (inactive) | -1.19% (inactive) | 89.3 | 88.2 | -2.08% (inactive) | 0.49% (inactive)
O=S(=O)(NCC1CCCO1)c1ccc2c(c1)OCCO2 (centres undefined) | 128% (inactive) | 98% (inactive) | 97.6% (inactive) | 0.805% (inactive) | 96.8 | 97.6 | 0.41% (inactive) | -5.48% (inactive)
